Measured values published in PubChem BioAssay.
Calls of active or inactive are those of the source.

What was measured:
[1] = system: Human papillomavirus type 1a protein E7 (residues 44-93); assay: small molecules binding HPV E7 44-93 – biochemical, small-molecule microarray, residues 44-93, 635 nm fluorescence, primary screen (AID 1108); conditions: fluorescence 635 nm, higher = more signal;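 further: E7 fragment applied at 1 µg/mL in TBST for 1 h at 4 C; score combines spot fluorescence with its signal to noise ratio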
[2] = hepatitis C replication reporter changes, two-sided – Huh7 cells, luciferase reporter, HCV replication inhibitor project, primary screen (AID 1109); conditions: Huh7 HCV replicon luciferase reporter, 48 h; higher = more signal;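 further: huh7 hepatoma cells harbouring a luciferase neomycin HCV replicon reporter; luciferase luminescence as measure of HCV replicon replication; test concentration not given here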
[3] = molecular target: Left-right determination factor 2 (Homo sapiens) (UniProt O00292); assay: small molecules binding LEFTY2 protein – biochemical, small-molecule microarray, 635 nm fluorescence scan, primary screen (AID 1110); conditions: higher = more signal
[4] = molecular target: Calmodulin-1 (Homo sapiens) (UniProt P0DP23); assay: small molecules binding calmodulin-1 with EGTA – biochemical, small-molecule microarray, Cy5-labelled CALM1, profiling panel (AID 1111); conditions: Cy5-CALM1 binding fluorescence, higher = more signal;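 further: labelled calmodulin applied in Tris saline Tween buffer holding calcium plus EGTA and DTT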
[5] = molecular target: Calmodulin-1 (Homo sapiens) (UniProt P0DP23); assay: small molecules binding Ca-loaded calmodulin-1 – biochemical, small-molecule microarray, Cy5-labelled CALM1, plus calcium, artefact control for SMM control-protein annotation, profiling panel (AID 1112); conditions: Cy5-CALM1 binding fluorescence, higher = more signal;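 further: score merges spot fluorescence with signal to noise from triplicate slides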
[6] = probe aWnt5a binding to arrayed compounds – biochemical, biotinylated probe, 635/667 nm fluorescence, primary screen (AID 1113); conditions: small-molecule microarray, higher = more signal;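 further: score merges 667 nm fluorescence intensity with signal-to-noise per printed feature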
[7] = probe aShh binding to arrayed compounds – biochemical, biotinylated probe, 635/667 nm fluorescence, primary screen (AID 1114); conditions: small-molecule microarray, higher = more signal;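 further: probe is biotin-labelled aShh protein from a stem cell growth factor screen; measures binding of labelled protein to compounds printed on the slide; score merges feature fluorescence at 667 nm with signal-to-noise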
[8] = probe aNog binding to arrayed compounds – biochemical, biotinylated probe, 635/667 nm fluorescence, primary screen (AID 1115); conditions: small-molecule microarray, higher = more signal;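 further: probe is biotinylated aNog protein used at 0.15 µg/mL for 1 h at 4 C; z-score combines 667 nm fluorescence of each spot with its signal to noise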
[9] = molecular target: Torsin-1A-interacting protein 1 (Homo sapiens) (UniProt Q5JTV8); assay: compound microarray binding of lysate hLAP1 – cell lysate, small-molecule microarray, COS7 lysate, 635/667 nm fluorescence, primary screen (AID 1116); conditions: 635 nm fluorescence, higher = more signal
[10] = molecular target: Alpha-bungarotoxin (Bungarus multicinctus) (UniProt P60615); assay: compounds binding labelled alpha-BTX control protein – biochemical, small-molecule microarray, Alexa647 label, 635/667 nm fluorescence, artefact control for SMM control protein annotation, profiling panel (AID 1117); conditions: alpha-BTX-A647 binding fluorescence, higher = more signal
[11] = molecular target: Albumin (Bos taurus) (UniProt P02769); assay: compounds binding labelled BSA control protein – biochemical, small-molecule microarray, Alexa647 label, 635/667 nm fluorescence, artefact control for SMM control protein annotation, profiling panel (AID 1118); conditions: BSA-A647 binding, fluorescence 635 nm, higher = more signal;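 further: score merges 667 nm emission intensity and signal-to-noise per printed compound spot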
[12] = probe aXIP binding to arrayed compounds – biochemical, NeuroSMM set, 635/667 nm fluorescence, primary screen (AID 1119); conditions: small-molecule microarray, higher = more signal, called active from +8 up or from −8 down;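 further: probe is the protein aXip251-270 applied at 1 µg/mL to compound-printed slides; binding of probe to printed compounds measured as 667 nm fluorescence plus signal to noise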
[13] = probe aNOTCH3 binding on compound microarray – biochemical, small-molecule microarray, 635/667 nm fluorescence, primary screen (AID 1120); conditions: higher = more signal;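 further: probe is a biotin-tagged antibody raised against NOTCH3 rather than NOTCH3 protein; score merges spot fluorescence near 667 nm with spot signal to noise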
[14] = probe aNOTCH2 binding on compound microarray – biochemical, small-molecule microarray, 635/667 nm fluorescence, primary screen (AID 1121); conditions: higher = more signal;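 further: score merges feature fluorescence read at 667 nm with its signal to noise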
[15] = molecular target: Carbonic anhydrase 2 (Homo sapiens) (UniProt P00918); assay: compounds binding carbonic anhydrase 2 – biochemical, small-molecule microarray, Alexa647-labelled CAII, profiling panel (AID 1122); conditions: CAII-A647 binding fluorescence, higher = more signal
[16] = COS7 lysate on small-molecule microarray, probe aHis, 635 nm (AID 1123); conditions: COS7 cell lysate, fluorescence, higher = more signal;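 further: z-score combines 667nm fluorescence intensity with signal-to-noise per printed compound spot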
[17] = probe aLAP1 signal on lysate-treated microarray – cell lysate, small-molecule microarray, COS7 lysate, primary screen (AID 1124); conditions: probe aLAP1, fluorescence, higher = more signal;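 further: lysate comes from COS7 cells expressing LAP1 and is applied at 0.3 µg/mL; score merges spot fluorescence near 667 nm with signal-to-noise over triplicate slides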
[18] = system: Sam68 (KHDRBS1); assay: compounds binding KHDRBS1 protein – biochemical, small-molecule microarray, 635 nm fluorescence, primary screen (AID 1125); conditions: higher = more signal;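 further: score merges 667 nm channel intensity with signal to noise over triplicate slides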
[19] = system: Chordin-like protein 2 (CHRDL2); assay: compounds binding chordin-like 2 – biochemical, small-molecule microarray, 635 nm fluorescence, primary screen (AID 1126); conditions: fluorescence 635 nm, higher = more signal;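 further: printed compound slides probed with Chrdl2 protein at 4 µg/mL for 1 h at 4 C; score merges 667 nm emission intensity with signal to noise over three replicate slides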
[20] = molecular target: Concanavalin-A (Canavalia ensiformis) (UniProt P02866); assay: compounds binding concanavalin A lectin – biochemical, small-molecule microarray, Alexa647 label, 635 nm, artefact control for SMM control protein annotation, primary screen (AID 1127); conditions: ConA-A647 binding fluorescence, higher = more signal;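 further: z combines 667 nm emission intensity with signal-to-noise across three replicate slides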
Chain of Concanavalin-A (Canavalia ensiformis) (P02866 whole entry, looked up): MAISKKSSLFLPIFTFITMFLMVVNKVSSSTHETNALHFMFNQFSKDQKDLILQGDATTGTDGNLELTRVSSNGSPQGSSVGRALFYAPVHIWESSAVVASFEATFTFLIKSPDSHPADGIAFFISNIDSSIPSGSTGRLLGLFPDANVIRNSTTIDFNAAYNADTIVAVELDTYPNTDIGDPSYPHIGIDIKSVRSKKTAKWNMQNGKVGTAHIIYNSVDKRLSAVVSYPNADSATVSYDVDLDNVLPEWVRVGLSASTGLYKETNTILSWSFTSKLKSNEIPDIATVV

Chain of Left-right determination factor 2 (Homo sapiens) (O00292 whole entry, looked up): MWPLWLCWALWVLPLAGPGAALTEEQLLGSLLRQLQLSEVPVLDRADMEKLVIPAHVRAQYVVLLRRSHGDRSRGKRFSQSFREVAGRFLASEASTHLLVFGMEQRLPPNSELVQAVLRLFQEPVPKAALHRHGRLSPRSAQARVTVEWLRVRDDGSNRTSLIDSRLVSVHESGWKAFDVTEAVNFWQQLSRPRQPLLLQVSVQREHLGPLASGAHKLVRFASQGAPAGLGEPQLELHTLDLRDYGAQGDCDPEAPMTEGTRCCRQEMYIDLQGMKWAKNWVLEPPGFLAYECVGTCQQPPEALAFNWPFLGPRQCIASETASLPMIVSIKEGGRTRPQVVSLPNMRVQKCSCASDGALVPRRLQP
Chain of Albumin (Bos taurus) (P02769 whole entry, looked up): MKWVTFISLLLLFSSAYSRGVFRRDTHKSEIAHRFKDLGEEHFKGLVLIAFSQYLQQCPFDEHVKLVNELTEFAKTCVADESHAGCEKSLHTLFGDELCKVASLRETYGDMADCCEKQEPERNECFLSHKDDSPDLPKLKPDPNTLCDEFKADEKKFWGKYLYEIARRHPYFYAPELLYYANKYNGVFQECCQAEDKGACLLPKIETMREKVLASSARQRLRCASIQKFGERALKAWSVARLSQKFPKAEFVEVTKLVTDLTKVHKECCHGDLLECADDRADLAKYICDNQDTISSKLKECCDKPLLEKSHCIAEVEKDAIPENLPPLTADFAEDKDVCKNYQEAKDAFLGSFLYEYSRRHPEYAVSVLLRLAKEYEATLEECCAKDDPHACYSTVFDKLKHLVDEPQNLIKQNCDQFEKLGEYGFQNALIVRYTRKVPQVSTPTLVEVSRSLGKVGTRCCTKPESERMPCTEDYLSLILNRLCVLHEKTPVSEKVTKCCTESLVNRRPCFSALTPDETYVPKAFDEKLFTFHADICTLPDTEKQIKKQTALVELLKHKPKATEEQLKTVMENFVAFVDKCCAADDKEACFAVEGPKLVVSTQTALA
Chain of Alpha-bungarotoxin (Bungarus multicinctus) (P60615 whole entry, looked up): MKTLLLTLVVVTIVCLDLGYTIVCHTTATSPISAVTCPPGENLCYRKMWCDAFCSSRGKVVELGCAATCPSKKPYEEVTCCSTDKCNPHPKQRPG
Chain of Torsin-1A-interacting protein 1 (Homo sapiens) (Q5JTV8 whole entry, looked up): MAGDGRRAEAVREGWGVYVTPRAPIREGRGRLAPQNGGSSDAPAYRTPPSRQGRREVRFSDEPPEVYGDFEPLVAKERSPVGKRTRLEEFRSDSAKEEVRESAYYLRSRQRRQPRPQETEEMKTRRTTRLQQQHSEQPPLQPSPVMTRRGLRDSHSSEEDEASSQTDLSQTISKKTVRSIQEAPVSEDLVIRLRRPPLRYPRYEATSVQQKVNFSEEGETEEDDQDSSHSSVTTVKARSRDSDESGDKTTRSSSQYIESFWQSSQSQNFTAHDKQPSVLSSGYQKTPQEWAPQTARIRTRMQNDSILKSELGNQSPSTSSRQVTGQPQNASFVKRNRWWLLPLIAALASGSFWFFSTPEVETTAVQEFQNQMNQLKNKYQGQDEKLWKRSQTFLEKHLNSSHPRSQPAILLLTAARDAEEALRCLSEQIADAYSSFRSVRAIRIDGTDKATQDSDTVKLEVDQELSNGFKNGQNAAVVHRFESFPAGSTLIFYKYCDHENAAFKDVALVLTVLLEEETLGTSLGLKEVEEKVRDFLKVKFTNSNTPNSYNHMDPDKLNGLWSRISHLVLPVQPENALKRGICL

Compound	composite z-score [1]	z-score [2]	composite z-score [3]	composite z-score [4]	composite z-score [5]	composite z-score [6]	composite z-score [7]	composite z-score [8]	composite z-score [9]	composite z-score [10]	composite z-score [11]	composite Z-score [12]	composite z-score [13]	composite z-score [14]	composite z-score [15]	composite z-score [16]	composite z-score [17]	composite z-score [18]	composite z-score [19]	composite z-score [20]
C=CCNC(=O)[C@@H]1[C@H]2C(=O)O[C@H](c3ccccc3)[C@H](c3ccccc3)N2[C@H](c2ccc(O)cc2)[C@@]12C(=O)Nc1ccc(C#CC3=CCCCC3)cc12	1.44	-2.61	0.385	1.1	0.683	0.171	1.85	2.03	1.58	1.9	0.543	0.986 (inactive)	1.22	-0.0857	0.676	1.69	1.24	1.32	0.334	1.04
COCCCNC(=O)[C@@]1(Cc2ccccc2I)c2ccccc2C(=O)N(Cc2ccccc2OC)[C@H]1c1ccc(CO)cc1	1.39	-2.08	-0.43	0.0345	0.0879	-0.248	-0.0146	-0.537	-0.013	0.101	-0.685	0.0679 (inactive)	-0.134	-0.14	0.542	2.31	-0.143	0.614	-1.82	0.911
O=C1O[C@@H](c2ccccc2)[C@@H](c2ccccc2)N2[C@@H](c3ccccc3OCCO)[C@]3(C(=O)Nc4ccc(C#CC5(O)CCCCCC5)cc43)[C@@H](C(=O)N3CCCCCCC3)[C@H]12	1.61	-2.22	1.87	3.06	1.82	1.65	3.04	3.8	5.6	4.54	-0.411	9.73 (active)	2.33	1.21	1.06	5.19	1.41	1.33	1.69	0.93
O=C1NC(=O)C2C1C=CC(C(O)c1ccc(F)cc1)N2Nc1ccc(Cl)cc1Cl (stereo not given)	0.379	-0.659	-0.752	0.805	1	-0.0403	0.867	0.993	0.68	0.712	0.369	1.69 (inactive)	0.0488	-0.0113	0.732	2.4	0.591	0.246	-0.242	-0.345
COc1ccc(CCNC(=O)[C@@H]2c3ccccc3C(=O)N(C(C)C)[C@H]2c2ccc(CO)cc2)cc1	-0.943	-1.41	-1.81	-0.446	0.465	-0.172	-0.209	-0.0621	0.434	2.66	-1.09	1.13 (inactive)	-0.209	-0.132	0.722	1.42	-0.362	-0.139	-1.87	-0.574
O=C1O[C@H](c2ccccc2)[C@H](c2ccccc2)N2[C@H]1[C@@H](C(=O)Nc1nc3ccccc3s1)[C@]1(C(=O)Nc3ccccc31)[C@H]2c1ccccc1OCCO	1.39	-2.72	0.364	2.01	0.736	-0.0405	-0.0289	-0.501	2.27	1.69	0.939	0.417 (inactive)	0.0242	-0.014	0.393	2.24	0.921	1.29	-0.131	0.668
[N-]=[N+]=NCc1ccccc1C[C@]1(C(=O)N2CCCCC2)COC(c2ccc(OCCCO)cc2)=N1	0.288	-2.57	0.227	0.103	-0.171	-0.255	0.262	-0.694	2.29	0.49	0.744	-0.838 (inactive)	-0.159	-0.242	0.375	1.58	-0.44	1.24	0.0846	0.984
[N-]=[N+]=Nc1ccccc1C[C@@]1(C(=O)NCC(O)CO)N=C(c2ccc(OCCCO)cc2)O[C@@H]1c1ccccc1N=[N+]=[N-] (stereo not given in full)	0.796	-3.13	-0.458	2.15	0.176	0.0586	0.348	-0.596	1.64	0.427	0.874	-0.213 (inactive)	0.204	0.0124	0.78	2.25	1.26	1.12	-0.802	0.902
CCCCN1CC=CC23O[C@@H]4C=CCCOC(=O)C4[C@H]2C(=O)N(CCO)[C@@H]3C1=O (stereo not given in full)	-0.548	-0.161	-1.02	-0.555	-0.436	-0.298	0.149	-0.249	-0.997	-0.363	0.0656	-0.535 (inactive)	-0.246	-0.109	0.79	-1.36	1.94	-0.33	-0.418	-0.0932
COc1ccc([Si](C)(C)[C@H]2[C@H](CC(=O)N(CCO)Cc3ccccc3)O[C@@]3(C(=O)N(c4ccccc4)c4ccccc43)[C@@H]2C)cc1	1.32	-5.19	0.753	0.503	-0.0244	-0.104	0.0022	-0.519	0.105	1.17	0.504	0.308 (inactive)	0.123	-0.117	0.34	0.66	0.264	1.2	1.19	1.06
CC(C)N1C(=O)[C@@]2(Cc3ccccc31)c1ccccc1C(=O)N(Cc1ccccc1)[C@H]2c1ccc(CO)cc1	0.256	-0.656	0.159	-0.439	-0.445	-0.124	-0.64	-0.218	0.0896	0.648	-0.103	-0.289 (inactive)	-0.118	-0.205	-0.224	0.0227	1.79	0.316	0.702	-0.0679
